Screening data deposited in PubChem BioAssay by The Scripps Research Institute Molecular Screening Center.
Shown are actives, neighbours in structure and some others; about 4.8% of the full set was active somewhere.
ssDAF12 agonist – activates DAF-12 receptor from parasite S. stercoralis; HEK293 ssDAF-12/GRIP1 lit1-tk-luc reporter, luminescence; % of 3 µM dafachronic acid response; activation, % at 6.8 µM; hit rate 1% among 370,000; AID 652126;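 active = activation above the mean over all tested compounds plus 3 SD, cut at about 0.9% in these data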;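 note: 0% = DMSO-only wells and 100% = 3 µM delta7-dafachronic acid wells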
DAX1 inh-1 – inhibits human nuclear receptor DAX1 | inhibition, % at 6.75 µM | P51843 | AID 504766 | hit rate 0.99% among 340,000 | HEK293 Gal4-DAX1 luciferase reporter, luminescence;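 active = inhibition above the mean over all tested compounds plus 3 SD, cut at about 4.2% in these data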;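 note: 0% = DAX1-transfected cells with DMSO and 100% = empty-vector control cells with DMSO; inhibition shows as a rise in luminescence from relieved DAX1 repression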
Target sequence (P51843 207-470 limits assumed): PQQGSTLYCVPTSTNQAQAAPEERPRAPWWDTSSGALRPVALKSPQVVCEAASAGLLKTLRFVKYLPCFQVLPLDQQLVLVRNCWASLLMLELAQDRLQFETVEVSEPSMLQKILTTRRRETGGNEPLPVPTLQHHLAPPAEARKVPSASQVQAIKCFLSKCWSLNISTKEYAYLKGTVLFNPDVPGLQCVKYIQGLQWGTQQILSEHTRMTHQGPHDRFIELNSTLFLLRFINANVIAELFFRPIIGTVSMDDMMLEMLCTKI
hcDAF-12 act – H. contortus DAF-12 activation, primary screen; hit rate 1.4% among 370,000; HEK293 hcDAF-12 lit1-tk-luc reporter, luminescence; 0% DMSO, 100% Δ7-dafachronic acid; AID 652067; activation, % at 6.8 µM;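 active = activation above the mean of all tested compounds plus 3 SD, cut at about 5.5% in these data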;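 note: 100% = response to 3 µM Δ7-dafachronic acid high control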
hgDAF12 agonist – agonists of H. glycines DAF-12 nuclear receptor; HEK293 GAL4-hgDAF12 UAS-luciferase reporter, agonist luminescence; normalized to butyrate control; activation, % at 6.8 µM; hit rate 1.8% among 370,000; AID 687014;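 active = activation above a cutoff set at the mean of all screened compounds plus 3 SD, cut at about 10% in these data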;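 note: 0% = DMSO wells and 100% = sodium butyrate wells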
DAX1 inh-2 – DAX1 (NR0B1) inhibition, primary screen; hit rate 1.1% among 370,000; inhibition, % at 6.8 µM; HEK293T StAR-luciferase reporter, SF-1/DAX-1 repression relief;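 active = inhibition above the mean over all tested compounds plus 3 SD, cut at about 3.6% in these data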;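 note: 0% = DAX-1 cells with DMSO and 100% = cells lacking DAX-1 with DMSO; higher inhibition means more luminescence from relief of DAX-1 repression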
SMARCA2 activ – increases SMARCA2 function in MMTV reporter cells. MG213 cells, MMTV-luciferase reporter, dexamethasone, overnight. activation, % at 9.1 µM. hit rate 1% among 370,000; in the data active = activation above about 7.8%;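 note: 0% = vehicle wells and 100% = reference activator wells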
Active calls of the source: *; / = no result given.

SMILES	ssDAF12 agonist	DAX1 inh-1	hcDAF-12 act	hgDAF12 agonist	DAX1 inh-2	SMARCA2 activ
c1cncc(CSc2ccc(-c3cccs3)nn2)c1	-1.2	0.6	1.7	11.9*	-0.1	-1.1
Cc1ccc(C=Nc2ccccc2C(N)=O)cc1	-0.4	1.2	5.9*	11.8*	0.1	3.3
CNCC(O)Cn1c2c(c3ccccc31)CCCC2 (centres undefined)	6.8*	0.9	-1.7	-0.1	0.5	-0.1
Cc1ccc(NC(=O)C(=O)c2ccc(C)cc2)cc1	0.0	1.3	2.7	12.4*	2.1	2.0
Cc1ccc(S(=O)(=O)CCC(=O)OCC(=O)NC2CCS(=O)(=O)C2)cc1 (centres undefined)	-1.1	0.2	0.0	-0.4	1.4	-1.2
CC(=O)Nc1sc(C)c(C)c1C(=O)OCC(=O)Nc1ccccc1C(F)(F)F	-1.4	1.7	0.8	10.7*	0.6	4.1
O=C(CNC(=O)c1ccncc1)N/N=C/c1ccc(Br)cc1	-1.4	6.5*	-1.9	-1.2	-0.2	-2.5
O=S(=O)(N[C@H]1CCCC[C@@H]1N1CCOCC1)c1ccc(Cl)cc1	-1.2	/	0.2	1.1	/	/
Cc1ccccc1OCC(=O)Nc1ccc(S(=O)(=O)N2CCCC2)cc1	-1.4	0.5	-1.4	0.2	-1.9	-1.8
Cc1ccc(NC(=O)C2CCN(C(=O)NC3CCCCC3)CC2)c(C)c1	-0.8	-0.8	-1.3	-1.8	0.2	-2.3
Cc1nc(-c2ccc(NC(=O)c3ccccc3Br)cc2)cs1	0.5	0.7	-0.6	20.6*	2.8	3.1
C(=C\c1ccccc1)/C=N/N1CCN(c2ccccn2)CC1	-0.2	0.5	3.0	11.2*	1.0	7.5
COc1ccc(-c2nc(-c3ccc(Br)cc3)no2)c(OC)c1	1.0*	3.7	3.9	12.4*	2.7	4.8
COc1ccc(C(=O)C(C)OC(=O)COc2ccccc2)cc1 (centres undefined)	-0.7	0.1	0.5	-3.0	3.8*	2.7
Cc1noc(C)c1NC(=O)Nc1ccc2c(c1)C(=O)N([C@H](C)CO)C[C@H](C)[C@@H](CN(C)S(=O)(=O)c1ccc(Cl)cc1)OCCCC[C@@H](C)O2	-0.7	6.1*	-0.8	-2.0	0.2	-4.4
Cc1ccc(S(=O)(=O)Nc2ccc3cn[nH]c3c2)cc1C	-0.6	/	4.7	-2.0	0.2	-4.2
COc1cccc(/C=N/NC(=O)CSCC(=O)Nc2ccccc2)c1O	-1.6	-0.2	-1.8	-7.5	-1.4	-3.9
N/C(=N\OC(=O)Cc1cccs1)c1ccc([N+](=O)[O-])cc1	-0.8	-1.0	-0.8	11.2*	-0.5	0.7
Cc1ccc([C@H]2C[C@@H](n3cc(-c4ccc(F)cc4)nn3)[C@H](O)CN2C(=O)c2cccs2)cc1	-1.4	0.3	0.4	-1.3	-0.3	-4.4
CC(C)(O)C#Cc1ccc(C(=O)NC2CCCCC2)s1	-0.6	1.2	1.6	10.6*	1.4	2.8
COc1ccc(-c2cn3cc(Br)cnc3n2)cc1	-1.3	0.3	1.2	5.7	0.6	7.9*
CCCCOC(=O)c1ccc(NC(=O)c2ccoc2C)cc1	-2.0	1.4	0.6	11.6*	0.7	4.0
O=C(Nc1ccncc1)C1CC1c1ccccc1 (centres undefined)	-1.5	-1.7	-3.2	-1.3	-2.3	-5.3
COc1ccc(CCNC(=O)CC2C(=O)NCCN2CC(C)(C)C)cc1 (centres undefined)	-0.5	-0.8	0.1	0.7	0.5	-3.1
Cc1cccc(N2CCN(c3ccc(NC(=O)/C=C(/C(=O)O)c4ccccc4)cc3)CC2)c1	-1.0	1.0	-0.1	-1.9	-0.7	2.6
SMILES	ssDAF12 agonist	DAX1 inh-1	hcDAF-12 act	hgDAF12 agonist	DAX1 inh-2	SMARCA2 activ
COCCCn1c(SCC(=O)N2CC(=O)Nc3ccccc32)nnc1-c1ccoc1C	-0.8	0.2	0.2	0.6	-0.2	-1.1
CCCN1CC23C=CC(O2)C(C(=O)O)C3C1=O (centres undefined)	-0.8	5.0*	1.3	-0.9	-0.7	-0.6
O=C(Nc1nnc(S(=O)(=O)Cc2ccc(F)cc2)s1)c1ccccc1F	1.3*	-0.8	-2.6	-0.6	-0.1	-0.5
CCOC(=O)c1c(NC(=S)NCc2ccccc2)sc2c1CCN(C(=O)OCC)C2	-1.5	6.0*	-0.5	-1.3	-0.4	-2.1
Cc1c(C(=O)Nc2nccs2)oc2ccc(F)cc12	1.6*	2.3	6.3*	8.9	2.0	1.1
Nc1c(C(=O)Nc2ccc3c(c2)OCCO3)nnn1Cc1ccc(F)cc1	0.0	-0.1	2.5	8.8	4.2*	3.7
